Measurements: the supplement of paper PMC4466140

B1: unnamed (peptide)
chain: KNRKNLPTIPIRLSG
B2: unnamed (peptide)
chain: NMLSRPRLAKLPSIR
B3: unnamed (peptide)
chain: RSVKRPRRAPRPVVS

Target: AgAbp1
Assay: SPOT peptide array binding signal intensity (averaged, normalized) (arbitrary units (background-subtracted, floor 0; scale differs between SH3 domains)); higher = stronger binding of the SH3 domain to the peptide
Method in brief: (§1)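 GST-fused SH3 domains, from four yeast species, were produced in E. coli BL21(DE3) and captured on glutathione Sepharose. Membranes of cellulose carrying synthetic 15-mer peptides, in which cysteines had been replaced by serines, were exposed to each domain at 10 μg/ml overnight at 4°C in TBS-based blocking buffer. After anti-GST antibody, an HRP anti-mouse secondary and luminol, spots were imaged and quantified using Genespotter. Binding signal is normalized and background-subtracted spot intensity, averaged over replicates, in arbitrary units that differ between domains.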

Binder	SPOT peptide array binding signal intensity
B1	4080
B2	124
B3	124

Target: AgBbc1
Assay: as above
Method in brief: as §1

Binder	SPOT peptide array binding signal intensity
B1	456
B2	16.5
B3	434

Target: AgBem1-D1
Assay: as above
Method in brief: as §1

Binder	SPOT peptide array binding signal intensity
B1	144
B2	394
B3	116

Target: AgBzz1-D1
Assay: as above
Method in brief: as §1

Binder	SPOT peptide array binding signal intensity
B1	104
B2	23
B3	54.5

Target: AgBzz1-D2
Assay: as above
Method in brief: as §1

Binder	SPOT peptide array binding signal intensity
B1	35
B2	3
B3	19

Target: AgCyk3
Assay: as above
Method in brief: as §1

Binder	SPOT peptide array binding signal intensity
B1	1
B2	≤ 0
B3	2

Target: AgFus1
Assay: as above
Method in brief: as §1

Binder	SPOT peptide array binding signal intensity
B1	63
B2	458
B3	372

Target: AgHof1
Assay: as above
Method in brief: as §1

Binder	SPOT peptide array binding signal intensity
B1	240
B2	331
B3	49

Target: AgHse1
Assay: as above
Method in brief: as §1

Binder	SPOT peptide array binding signal intensity
B1	206
B2	2140
B3	592

Target: AgLsb1
Assay: as above
Method in brief: as §1

Binder	SPOT peptide array binding signal intensity
B1	318
B2	3.25
B3	4.5

Target: AgLsb4
Assay: as above
Method in brief: as §1

Binder	SPOT peptide array binding signal intensity
B1	108
B2	59
B3	150

Target: AgMyo5
Assay: as above
Method in brief: as §1

Binder	SPOT peptide array binding signal intensity
B1	≤ 0
B2	≤ 0
B3	1.25

Target: AgNbp2
Assay: as above
Method in brief: as §1

Binder	SPOT peptide array binding signal intensity
B1	1360
B2	362
B3	908

Target: AgRvs167
Assay: as above
Method in brief: as §1

Binder	SPOT peptide array binding signal intensity
B1	5.83
B2	4.33
B3	2.17

Target: AgSho1
Assay: as above
Method in brief: as §1

Binder	SPOT peptide array binding signal intensity
B1	4630
B2	388
B3	5

Target: AgSla1-D1-D2
Assay: as above
Method in brief: as §1

Binder	SPOT peptide array binding signal intensity
B1	402
B2	27
B3	15

Target: AgSla1-D3
Assay: as above
Method in brief: as §1

Binder	SPOT peptide array binding signal intensity
B1	7
B2	4.5
B3	6.25

Target: CaAbp1-D1
Assay: as above
Method in brief: as §1

Binder	SPOT peptide array binding signal intensity
B1	1420
B2	822
B3	586

Target: CaAbp1-D2
Assay: as above
Method in brief: as §1

Binder	SPOT peptide array binding signal intensity
B1	3510
B2	754
B3	430

Target: CaBbc1
Assay: as above
Method in brief: as §1

Binder	SPOT peptide array binding signal intensity
B1	1560
B2	165
B3	663

Target: CaBem1-D1
Assay: as above
Method in brief: as §1

Binder	SPOT peptide array binding signal intensity
B1	22
B2	526
B3	140

Target: CaBzz1-D1
Assay: as above
Method in brief: as §1

Binder	SPOT peptide array binding signal intensity
B1	221
B2	184
B3	108

Target: CaBzz1-D2
Assay: as above
Method in brief: as §1

Binder	SPOT peptide array binding signal intensity
B1	67.2
B2	69.8
B3	165

Target: CaCyk3
Assay: as above
Method in brief: as §1

Binder	SPOT peptide array binding signal intensity
B1	8
B2	46
B3	106

Target: CaFus1
Assay: as above
Method in brief: as §1

Binder	SPOT peptide array binding signal intensity
B1	382
B2	1210
B3	208

Target: CaHof1
Assay: as above
Method in brief: as §1

Binder	SPOT peptide array binding signal intensity
B1	0.25
B2	0.25
B3	2

Target: CaHse1
Assay: as above
Method in brief: as §1

Binder	SPOT peptide array binding signal intensity
B1	28.2
B2	183
B3	47.5

Target: CaLsb1
Assay: as above
Method in brief: as §1

Binder	SPOT peptide array binding signal intensity
B1	0.5
B2	2
B3	0.75

Target: CaLsb4
Assay: as above
Method in brief: as §1

Binder	SPOT peptide array binding signal intensity
B1	1340
B2	290
B3	1720

Target: CaMyo5
Assay: as above
Method in brief: as §1

Binder	SPOT peptide array binding signal intensity
B1	≤ 0
B2	46.5
B3	2

Target: CaNbp2
Assay: as above
Method in brief: as §1

Binder	SPOT peptide array binding signal intensity
B1	398
B2	1250
B3	1160

Target: CaRvs167
Assay: as above
Method in brief: as §1

Binder	SPOT peptide array binding signal intensity
B1	283
B2	97.2
B3	20.3

Target: CaRvs167-3
Assay: as above
Method in brief: as §1

Binder	SPOT peptide array binding signal intensity
B1	23.8
B2	60.5
B3	26.5

Target: CaSho1
Assay: as above
Method in brief: as §1

Binder	SPOT peptide array binding signal intensity
B1	1100
B2	1490
B3	198

Target: CaSla1-D1-D2
Assay: as above
Method in brief: as §1

Binder	SPOT peptide array binding signal intensity
B1	672
B2	663
B3	990

Target: CaSla1-D3
Assay: as above
Method in brief: as §1

Binder	SPOT peptide array binding signal intensity
B1	≤ 0
B2	254
B3	0.5

Target: ScAbp1
Assay: as above
Method in brief: as §1

Binder	SPOT peptide array binding signal intensity
B1	634
B2	424
B3	113

Target: ScBbc1
Assay: as above
Method in brief: as §1

Binder	SPOT peptide array binding signal intensity
B1	46.8
B2	3.5
B3	306

Target: ScBem1-D1
Assay: as above
Method in brief: as §1

Binder	SPOT peptide array binding signal intensity
B1	19
B2	21
B3	46.5

Target: ScBzz1-D1
Assay: as above
Method in brief: as §1

Binder	SPOT peptide array binding signal intensity
B1	35.5
B2	22
B3	11.5

Target: ScBzz1-D2
Assay: as above
Method in brief: as §1

Binder	SPOT peptide array binding signal intensity
B1	7
B2	29.5
B3	26

Target: ScCyk3
Assay: as above
Method in brief: as §1

Binder	SPOT peptide array binding signal intensity
B1	17
B2	35
B3	32

Target: ScFus1
Assay: as above
Method in brief: as §1

Binder	SPOT peptide array binding signal intensity
B1	63
B2	826
B3	260

Target: ScHof1
Assay: as above
Method in brief: as §1

Binder	SPOT peptide array binding signal intensity
B1	3
B2	28
B3	5.25

Target: ScHse1
Assay: as above
Method in brief: as §1

Binder	SPOT peptide array binding signal intensity
B1	582
B2	2110
B3	1150

Target: ScLsb1
Assay: as above
Method in brief: as §1

Binder	SPOT peptide array binding signal intensity
B1	462
B2	71.5
B3	156

Target: ScLsb2
Assay: as above
Method in brief: as §1

Binder	SPOT peptide array binding signal intensity
B1	824
B2	≤ 0
B3	31.5

Target: ScLsb3
Assay: as above
Method in brief: as §1

Binder	SPOT peptide array binding signal intensity
B1	2010
B2	570
B3	3170

Target: ScLsb4
Assay: as above
Method in brief: as §1

Binder	SPOT peptide array binding signal intensity
B1	80
B2	112
B3	192

Target: ScMyo3
Assay: as above
Method in brief: as §1

Binder	SPOT peptide array binding signal intensity
B1	4.5
B2	13.5
B3	1

Target: ScMyo5
Assay: as above
Method in brief: as §1

Binder	SPOT peptide array binding signal intensity
B1	1
B2	≤ 0
B3	4.25

Target: ScNbp2
Assay: as above
Method in brief: as §1

Binder	SPOT peptide array binding signal intensity
B1	1180
B2	370
B3	2270

Target: ScPex13
Assay: as above
Method in brief: as §1

Binder	SPOT peptide array binding signal intensity
B1	148
B2	142
B3	2.75

Target: ScRvs167
Assay: as above
Method in brief: as §1

Binder	SPOT peptide array binding signal intensity
B1	774
B2	43
B3	75

Target: ScSho1
Assay: as above
Method in brief: as §1

Binder	SPOT peptide array binding signal intensity
B1	5890
B2	962
B3	344

Target: ScSla1-D1-D2
Assay: as above
Method in brief: as §1

Binder	SPOT peptide array binding signal intensity
B1	2930
B2	389
B3	839

Target: ScSla1-D3
Assay: as above
Method in brief: as §1

Binder	SPOT peptide array binding signal intensity
B1	27.8
B2	418
B3	15.8

Target: SpAbp1-D1
Assay: as above
Method in brief: as §1

Binder	SPOT peptide array binding signal intensity
B1	1210
B2	610
B3	146

Target: SpBbc1
Assay: as above
Method in brief: as §1

Binder	SPOT peptide array binding signal intensity
B1	5.5
B2	1
B3	12

Target: SpBzz1-D1
Assay: as above
Method in brief: as §1

Binder	SPOT peptide array binding signal intensity
B1	512
B2	333
B3	250

Target: SpBzz1-D2
Assay: as above
Method in brief: as §1

Binder	SPOT peptide array binding signal intensity
B1	1.5
B3	≤ 0

Target: SpCyk3
Assay: as above
Method in brief: as §1

Binder	SPOT peptide array binding signal intensity
B1	23.5
B3	2

Target: SpHof1
Assay: as above
Method in brief: as §1

Binder	SPOT peptide array binding signal intensity
B1	1400
B3	268

Target: SpHof1-2
Assay: as above
Method in brief: as §1

Binder	SPOT peptide array binding signal intensity
B1	2230
B3	7

Target: SpHof1-3
Assay: as above
Method in brief: as §1

Binder	SPOT peptide array binding signal intensity
B1	1490
B3	748

Target: SpHse1
Assay: as above
Method in brief: as §1

Binder	SPOT peptide array binding signal intensity
B1	166
B3	234

Target: SpLsb1
Assay: as above
Method in brief: as §1

Binder	SPOT peptide array binding signal intensity
B1	510
B3	214

Target: SpLsb4
Assay: as above
Method in brief: as §1

Binder	SPOT peptide array binding signal intensity
B1	2330
B3	2230

Target: SpMyo1
Assay: as above
Method in brief: as §1

Binder	SPOT peptide array binding signal intensity
B1	25
B3	16

Target: SpNbp2
Assay: as above
Method in brief: as §1

Binder	SPOT peptide array binding signal intensity
B1	336
B3	412

Target: SpPex13
Assay: as above
Method in brief: as §1

Binder	SPOT peptide array binding signal intensity
B1	9.5
B3	10.5

Target: SpRvs167
Assay: as above
Method in brief: as §1

Binder	SPOT peptide array binding signal intensity
B1	1010
B3	11.2

Target: SpSla1-D1-D2
Assay: as above
Method in brief: as §1

Binder	SPOT peptide array binding signal intensity
B1	1490
B3	≤ 0

Target: SpSla1-D3
Assay: as above
Method in brief: as §1

Binder	SPOT peptide array binding signal intensity
B1	6
B3	3
